Bioassay records from PubChem BioAssay.
KDM4E inh: inhibitors of human JMJD2E histone demethylase. Potency, µM (titrated, usually from 57.1 µM), for inactives: at the top dose activity change, negative = inhibition, most hits filed as inhibitors. AID 2147. JMJD2E catalytic domain, FDH-coupled NADH fluorescence (FDH is formaldehyde dehydrogenase). 1.6% of 230,000 active. B2RXH2; active = well fitted inhibition curve with a large enough effect, not every such curve was filed as active; inconclusive = small, poorly fitted or top-dose-only effect, or another doubt; inactive = no such curve, though single readings can be large or run the other way;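 also: 0% = wells with enzyme and -100% = buffer wells without enzyme; nearly all actives have a fitted effect of over 50% in size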
L3MBTL1 inh: inhibitors of human L3MBTL1 | Potency, µM (doses to about 57.1 µM), inactives show top-dose activity, negative = inhibition, actives largely listed as inhibitors | AlphaScreen L3MBTL1–H3K9me1 peptide binding | 0.66% of 230,000 active | Q9Y468; also: nearly all actives have a fitted effect of over 60% in size
Target sequence (Q9Y468 whole entry, looked up): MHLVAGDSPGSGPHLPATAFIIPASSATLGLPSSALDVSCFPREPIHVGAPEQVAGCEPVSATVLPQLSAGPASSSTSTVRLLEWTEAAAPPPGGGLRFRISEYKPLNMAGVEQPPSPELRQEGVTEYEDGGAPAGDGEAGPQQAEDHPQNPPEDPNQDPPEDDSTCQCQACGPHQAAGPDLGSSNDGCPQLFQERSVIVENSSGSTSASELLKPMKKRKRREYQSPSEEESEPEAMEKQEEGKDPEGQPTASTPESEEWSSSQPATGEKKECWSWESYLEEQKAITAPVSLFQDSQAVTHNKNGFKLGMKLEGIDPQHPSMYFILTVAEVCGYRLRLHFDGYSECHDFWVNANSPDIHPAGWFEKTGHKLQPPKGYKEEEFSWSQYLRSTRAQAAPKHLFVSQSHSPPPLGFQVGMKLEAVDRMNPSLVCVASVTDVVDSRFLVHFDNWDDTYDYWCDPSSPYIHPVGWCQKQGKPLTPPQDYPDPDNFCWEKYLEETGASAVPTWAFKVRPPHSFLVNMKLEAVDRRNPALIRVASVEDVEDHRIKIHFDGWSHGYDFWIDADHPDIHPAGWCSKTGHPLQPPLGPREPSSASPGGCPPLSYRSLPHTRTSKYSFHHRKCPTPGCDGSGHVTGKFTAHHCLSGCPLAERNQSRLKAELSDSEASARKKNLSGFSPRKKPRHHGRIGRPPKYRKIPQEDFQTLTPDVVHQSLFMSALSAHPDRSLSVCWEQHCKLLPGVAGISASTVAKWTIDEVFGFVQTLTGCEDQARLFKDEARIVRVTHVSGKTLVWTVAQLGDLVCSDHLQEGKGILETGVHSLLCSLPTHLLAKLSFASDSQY
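AlphaScreen assay: L3MBTL1 (50 nM final) was preincubated 30 min at room temperature with biotinylated H3(1-15)K9me1 peptide (75 nM final), then 30 min with library compounds; streptavidin donor and nickel chelate acceptor beads (10 ug/mL final) added, 30 min dark.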
APEX1 inh: APE1 (human) endonuclease inhibition; P27695; recombinant APE1, TAMRA/BHQ-2 abasic DNA cleavage fluorescence; Potency, µM (series often up to 65.8 µM), for the others: at the highest dose activity change, negative = inhibition, actives largely listed as inhibitors; 0.35% of 350,000 active; AID 2517;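 also: plate controls were vehicle for no effect and reference inhibitor for full effect; nearly all actives have a fitted effect of over 55% in size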
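APE1 at 0.75 nM final was preincubated with compound 15 min at room temperature, then 50 nM double-stranded THF abasic-site substrate (5'-TAMRA/3'-BHQ-2) was added. Fluorescence (ex 525/em 598 nm) was read kinetically; third-minus-first read gave activity.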
RECQ1 helicase: inhibitors of human RECQ1 DNA helicase. P46063. RECQ1 DNA unwinding, red fluorescence kinetic read. Potency, µM (highest dose often 57.3 µM), for inactives: at the highest dose activity, negative = inhibition, actives largely listed as inhibitors. 0.54% of 240,000 active;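 also: plate controls were vehicle for no effect and no enzyme for full effect; nearly all actives have a fitted effect of over 30% in size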
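RECQ1T1 50 nM; forked duplex (20 bp + 30-nt ss tails) 200 nM, ATP 2 mM final; pH 8.0, 2 mM MgCl2, 2.5 ug/ml poly(dI-dC); 15 min compound preincubation; discontinuous kinetic read over 2 h at RT.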
BLM helicase inh: blocks DNA unwinding by human BLM helicase; P54132; 0.2% of 350,000 active; recombinant BLM DNA unwinding, fluorescence dequenching; Potency, µM (highest dose often 56.1 µM), for the others: at the highest dose activity change, negative = inhibition, hits mostly inhibitors;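 also: plate controls were vehicle for no effect and no enzyme for full effect; nearly all actives have a fitted effect of over 35% in size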
* = called active by the depositor; i = inactive; ? = inconclusive; nt = no result given; ! = not active in a repeat; [ ] = remark or other dose. The full list was thinned out, with hits kept by preference. Unless noted, calls follow the shape of the dose curve; as a rule, active = well fitted curve in the direction sought with a large enough effect; inconclusive = small, poorly fitted or top-dose-only effect, or another doubt; inactive = no such curve, though single readings can be large; an effect the other way counts as inactive or inconclusive. Unless noted, % is scaled to controls: 0 for no effect and ±100 for the full control effect; potency is read from the fitted curve at half-maximal effect.

SMILES | KDM4E inh | L3MBTL1 inh | APEX1 inh | RECQ1 helicase | BLM helicase inh
Cn1cccc1/C=C1\C(=O)NC(=O)N(CCC2=CCCCC2)C1=O | 2% | -3% | -7% | 40µM* | -2%
CN(C)[C@@H]1C(=O)C(C(N)=O)=C(O)[C@@]2(O)C(=O)C3=C(O)c4c(O)cccc4[C@@](C)(O)[C@H]3[C@H](O)[C@@H]12 | ? | 1µM*! | 7.9µM*! | 11µM*! | -17%
O=C(N/N=C/c1c(O)n(CCc2ccc(F)cc2)c(=O)[nH]c1=O)c1ccncc1 | ? | nt | 3% | -11% | -5%
CC(=O)c1cn(CC(=O)NCCc2c[nH]c3ccccc23)c2ccccc12 | nt | 17% | 14% | nt | 3%
O=C(N/N=C/c1c(O)n(CCc2ccc(F)cc2)c(=O)[nH]c1=O)c1ccccc1 | 20µM* | nt | 0% | -1% | -1%
CC(C)c1ccc(N2C(=O)NC(=O)/C(=C\C=C\c3ccco3)C2=O)cc1 | -9% | nt | ? | 16µM* | ?
CCn1cc(C(=O)O)c(=O)c2cc(F)c(N3CCNCC3)cc21 | 16µM* | -4% | 10% | 3% | -4%
Cc1cc(/C=C2\C(=O)NC(=O)N(Cc3ccccc3)C2=O)c(C)n1C1CC1 | 2% | -5% | 0% | i | -2%
O=C(Nc1cccc(C(=O)Nc2cc(C(=O)Nc3ccc([S+](=O)([O-])[O-])c4cc([S+](=O)([O-])[O-])cc(SOOO)c34)ccc2F)c1)Nc1cccc(C(=O)Nc2cc(C(=O)Nc3ccc([S+](=O)([O-])[O-])c4cc([S+](=O)([O-])[O-])cc([S+](=O)([O-])[O-])c34)ccc2F)c1 | nt | nt | 2.8µM* | 11µM* | 126%
CN1[C@H]2CC[C@@H]1C(C(=O)N1CCOCC1)=C(O)C2 | nt | 0% | -10% | nt | nt
COC(=O)C1=C(c2ccc(F)cc2OCc2ccccc2)C[C@@H]2CC[C@H]1N2C(=O)NCc1ccc(Br)cc1 | nt | 2% | -10% | nt | nt
CC(C)CN(C(=O)CN1CC=C(c2ccccc2)CC1)c1c(N)n(CC(C)C)c(=O)[nH]c1=O | 28µM* | 4% | -3% | i | 0%
Cc1ccc(-n2c(O)c(/C=N/NC(=O)c3ccncc3)c(=O)[nH]c2=O)cc1C | 22µM* | -5% | 3% | -1% | 0%
O=C1NC(=O)C2(Cc3ccccc3N3CCCC32)C(=O)N1c1ccc(Cl)cc1 (stereo not drawn) | 25µM* | -10% | -6% | -15% | -1%
CNCCc1ccc(O)c(O)c1 | 14µM* | nt | 1% | -3% | nt
N/C(=N\N=C\c1ccc(O)cc1O)N[N+](=O)[O-] | 25µM* | nt | 5% | i | -9%
CCOc1ccc2nc(N=Nc3c(O)[nH]c(=S)[nH]c3=O)sc2c1 | -6% | 7.9µM* | ? | -11% | -9%
CN(CCCC(=O)c1cccnc1)N=O | nt | nt | 3% | 1% | nt
CCN1C(=O)CC(c2cccnc2)=Nc2ccccc21 | -28% | -1% | 6% | i | 0%
FC(F)(F)c1ccccc1CNCCc1c[nH]c2ccccc12 | nt | nt | 4% | nt | -4%
N#CC(C#N)=Cc1ccc(O)cc1 | nt | nt | ? | 16% | -15%
O=Cc1ccc(O)c(O)c1 | 4.5µM* | 1% | 4% | -5% | -6%
CCCCn1c(O)c(/C=C2/C=CC=N2)c(=O)[nH]c1=O | 3% | -10% | -3% | -4% | 0%
CCn1c(O)c(/C=N/NC(=O)c2ccccc2)c(=O)[nH]c1=S | 32µM* | nt | 4% | i | -5%
Cc1ccc(OP(N)(=O)Oc2ccc(C)cc2)cc1 | 8% | 18% | 0% | -1% | 0%
SMILES | KDM4E inh | L3MBTL1 inh | APEX1 inh | RECQ1 helicase | BLM helicase inh
CO/N=C(\C(=O)N[C@@H]1C(=O)N2C(C(=O)O)=C(CSc3nc(=O)c(O)nn3C)CS[C@H]12)c1csc(N)n1 | nt | nt | 14µM* | nt | nt
C/C(=C/CCC(C)[C@H]1CC[C@@]2(C)C3=C(CC[C@]12C)[C@@]1(C)CCC(=O)C(C)(C)[C@@H]1CC3)C(=O)O (stereo partly drawn) | 8% | 2% | 4% | -4% | 25µM*
CN1CC[C@@]2(C)c3cc(O)ccc3N(C)C12 (stereo partly drawn) | 5µM* | nt | ? | -2% | nt
CCCC[C@H]1C(=O)O[C@H](C)[C@H](NC(=O)c2cccc(NC=O)c2OC)C(=O)O[C@@H](C)[C@@H]1OC(=O)CC(C)C | nt | nt | 6% | -9% | -10%
N#C/C(=C\c1ccc(O)c(O)c1)C(N)=S | ? | nt | 13µM* | 5.6µM*! | ?
O=C(N/N=C/c1c(O)n(-c2cccc3ccccc23)c(=O)[nH]c1=O)c1ccncc1 | 13µM* | ? | 0% | 0% | 0%
CSc1ccc(/C=C/c2nc3ccccc3c(=O)n2-c2cccc(Cl)c2C)cc1 | nt | nt | nt | nt | -4%
O=C(N/N=C/c1c(O)n(Cc2ccccc2)c(=O)[nH]c1=O)c1ccccc1O | -3% | 14% | 6% | -5% | 2%
Nc1ncnc2c1ncn2[C@@H]1O[C@H](COP(=O)(O)CP(=O)(O)OP(=O)(O)O)[C@H](O)[C@H]1O | ? | nt | -4% | i | nt
O=C1NC(=O)C(=Cc2ccc(N3CCN(C(=O)c4ccccc4)CC3)c([N+](=O)[O-])c2)C(=O)N1 | 22µM* | nt | 8% | 0% | 4%
NC1C=CC=C(C(=O)O)C1 (stereo not drawn) | -7% | nt | 13µM*! | -13% | nt
O=C1CCCC2C3CCCN4CCCC(CN12)C34 (stereo not drawn) | -2% | -6% | -1% | 7% | 3%
Cc1nc2cc([N+](=O)[O-])ccc2c(=O)n1-c1ccc(Br)cc1 | nt | 1% | 11% | nt | -6%
O=C(O)c1cc[c]([Hg][Cl])cc1 | ? | 8% | 17% | -9% | nt
COc1cccc(-n2c(/C=C/c3ccc(O)c(O)c3)nc3ccccc3c2=O)c1 | 32µM* | -7% | ? | -17% | -24%
CCOc1cccc(N2C(=O)/C(=C/c3ccco3)C(=O)NC2=S)c1 | nt | -92% | 11µM* | nt | 28µM*
COc1ccc(-c2nc3ccccc3c(=O)o2)cc1 | 25µM* | 3% | 12% | -7% | -6%
O=C1NC(=O)N(CCc2ccc(F)cc2)C(=O)/C1=C/c1ccco1 | -15% | nt | 10µM* | 28µM* | -20%
Cc1ccc(N2C(=O)/C(=C/c3ccc(CN(CCC#N)S(C)(=O)=O)o3)C(=O)NC2=S)cc1 | ? | 32µM* | ? | ? | -6%
N/C(=N\[N+](=O)[O-])N/N=C/c1ccc(O)cc1 | 2% | 2% | 7% | 0% | -4%
CCCCCCC(=O)OC1CC(C)(C)NC(C)(C)C1 | nt | nt | -2% | -12% | -1%
CC1(C)C(=O)CC[C@@]2(C)C1=CCC1C2CC[C@]2(C)C(=O)CCC12 (stereo partly drawn) | nt | 0% | -11% | nt | nt
COc1ccc(Cn2c(O)c(/C=N/NC(=O)c3ccncc3)c(=O)[nH]c2=O)cc1 | 7.9µM* | -8% | -6% | -9% | -4%
CC(C)NC[C@H](O)c1ccc(N)c(C#N)c1 | 1% | nt | -11% | -4% | 1%
